According to ChEMBL document CHEMBL1961873, “Compounds: GSK PKIS; Assays: Nanosyn kinase panel” (2012):
Values joined by “and” are separate entries in the source; they are usually repeats but may differ in a detail not shown here. Identical values can stand only once.

The molecules below were run against Serine/threonine-protein kinase MRCK alpha (Homo sapiens) (UniProt Q5VT25). Details: at 1 µM.
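Also: each value is an averaged percent inhibition of MRCK alpha.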

Serine/threonine-protein kinase MRCK alpha (Homo sapiens), sequence (Q5VT25 whole entry): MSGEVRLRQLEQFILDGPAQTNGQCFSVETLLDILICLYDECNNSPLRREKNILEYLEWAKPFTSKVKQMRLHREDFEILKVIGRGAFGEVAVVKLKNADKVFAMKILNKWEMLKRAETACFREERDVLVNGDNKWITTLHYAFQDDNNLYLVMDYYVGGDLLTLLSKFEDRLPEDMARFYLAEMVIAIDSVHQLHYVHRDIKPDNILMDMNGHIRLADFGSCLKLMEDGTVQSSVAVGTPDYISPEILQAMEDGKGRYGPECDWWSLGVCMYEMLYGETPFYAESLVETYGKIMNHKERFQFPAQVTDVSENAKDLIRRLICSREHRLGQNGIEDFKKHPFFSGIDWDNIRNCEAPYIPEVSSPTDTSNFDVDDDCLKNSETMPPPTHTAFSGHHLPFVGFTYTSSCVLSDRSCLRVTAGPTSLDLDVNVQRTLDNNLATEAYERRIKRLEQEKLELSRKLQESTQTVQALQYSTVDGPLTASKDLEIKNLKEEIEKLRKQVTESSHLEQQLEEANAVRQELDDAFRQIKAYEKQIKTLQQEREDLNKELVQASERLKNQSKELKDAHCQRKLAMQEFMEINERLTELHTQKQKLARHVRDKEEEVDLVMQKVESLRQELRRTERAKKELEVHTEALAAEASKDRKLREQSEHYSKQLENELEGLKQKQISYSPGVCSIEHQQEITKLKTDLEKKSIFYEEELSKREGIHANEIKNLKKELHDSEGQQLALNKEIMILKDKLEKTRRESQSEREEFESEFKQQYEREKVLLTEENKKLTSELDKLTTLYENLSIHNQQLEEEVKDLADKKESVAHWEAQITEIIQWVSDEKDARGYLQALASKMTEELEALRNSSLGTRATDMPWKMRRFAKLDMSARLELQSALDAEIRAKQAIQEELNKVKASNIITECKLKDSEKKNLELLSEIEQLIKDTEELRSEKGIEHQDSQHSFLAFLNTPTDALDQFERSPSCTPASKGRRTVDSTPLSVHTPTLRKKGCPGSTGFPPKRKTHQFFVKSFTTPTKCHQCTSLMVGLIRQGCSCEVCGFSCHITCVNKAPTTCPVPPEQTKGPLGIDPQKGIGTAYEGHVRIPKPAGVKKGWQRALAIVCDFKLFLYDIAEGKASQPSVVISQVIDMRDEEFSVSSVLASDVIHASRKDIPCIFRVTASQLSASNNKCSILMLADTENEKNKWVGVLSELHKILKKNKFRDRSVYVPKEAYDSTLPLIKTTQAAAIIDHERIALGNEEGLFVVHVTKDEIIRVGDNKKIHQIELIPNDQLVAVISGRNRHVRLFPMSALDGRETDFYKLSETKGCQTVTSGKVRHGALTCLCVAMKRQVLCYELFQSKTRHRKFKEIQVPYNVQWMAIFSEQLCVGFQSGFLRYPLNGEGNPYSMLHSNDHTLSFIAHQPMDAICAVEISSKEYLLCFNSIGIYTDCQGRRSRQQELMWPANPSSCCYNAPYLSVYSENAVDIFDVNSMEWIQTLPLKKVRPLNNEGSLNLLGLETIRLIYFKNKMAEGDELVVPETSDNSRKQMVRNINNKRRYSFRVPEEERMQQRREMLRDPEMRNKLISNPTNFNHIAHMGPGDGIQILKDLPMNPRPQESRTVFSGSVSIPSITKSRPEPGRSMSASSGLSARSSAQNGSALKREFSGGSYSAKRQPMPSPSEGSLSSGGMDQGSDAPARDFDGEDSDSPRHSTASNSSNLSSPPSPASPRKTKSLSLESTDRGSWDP

Row | SMILES | inhibition
1 | c1cnn2ncc(-c3ccnc(NCCCN4CCOCC4)n3)c2c1 | -2.56%
2 | CS(=O)(=O)CCNCc1ccoc1-c1ccc2ncnc(Nc3ccc(OCc4ccccc4)cc3)c2c1 | -3.38%
3 | COc1ccccc1-c1cc(/C=C2\C(=O)Nc3ncc(Br)cc32)cc(Br)c1O | -2.56%
4 | CN(C)CCNC(=O)Nc1ccc(N(C)c2ccnc(Nc3ccc(CS(C)(=O)=O)cc3)n2)cc1 | -0.69%
5 | N#Cc1cccc(Nc2ncc(-c3ccccc3)o2)c1 | 2.09%
6 | Cc1nnc(-c2cccc(-c3ccc(C(=O)NCC4CC4)cc3)c2)o1 | 2.11%
7 | CCN1CCC(C(=O)Nc2n[nH]c3nnc(-c4cccc(F)c4F)cc23)CC1 | 1.74%
8 | FC(F)(F)CNc1nccc(-c2cnn3ncccc23)n1 | -3.89%
9 | c1ccc(-c2n[nH]cc2-c2ccnc(-c3ccc(OCCn4ccnc4)cc3)c2)nc1 | -0.54%
10 | COc1cccc(Nc2nccc(-c3cnn4ncccc34)n2)c1 | -0.24%
11 | CS(=O)(=O)CCNCc1ccc(-c2ccc3ncnc(Nc4ccc(OCc5ccccc5)cc4)c3c2)o1 | -2.61%
12 | CN1CCN(Cc2ccc(-c3cc4ncnc(Nc5ccc(OCc6cccc(F)c6)c(Cl)c5)c4s3)o2)CC1 | -3.23% and 2%
13 | O=C(O[C@H]1CN[C@H](C#Cc2cc3ncnc(Nc4ccc5c(cnn5Cc5ccccc5)c4)c3s2)C1)N1CCOCC1 | -6.83%
14 | O=C(O[C@H]1CN[C@H](C#Cc2cc3ncnc(Nc4ccc5c(ccn5Cc5cc(F)ccc5F)c4)c3s2)C1)N1CCOCC1 | -1.5%
15 | CS(=O)(=O)Nc1ccc(-c2ccc3c(NC(=O)C4CC4)n[nH]c3c2)cc1 | -1.86%
16 | O=C(Nc1n[nH]c2nnc(-c3cccnc3)cc12)C1CC1 | -0.69%

Row | SMILES | inhibition
17 | COc1ccc(Nc2ncc(-c3ccccc3)o2)cc1OC | 2.02%
18 | COc1ccc(-c2nn3ncccc3c2-c2ccnc(Nc3ccc(F)c(F)c3)n2)cc1 | 4.1%
19 | OCCCNc1nccc(-c2c(-c3ccc(F)cc3)nn3cc(C(F)(F)F)ccc23)n1 | -1.54%
20 | CC1(C)CC(n2cnc(-c3ccc(F)cc3)c2-c2ccnc(N)n2)CC(C)(C)N1 | -0.52%
21 | Cc1cc(O)cc(C)c1/C=C/c1cncc(C(N)=O)c1 | 0.43%
22 | CN1CCC(n2cnc(-c3ccc(F)cc3)c2-c2ccnc(NCCO)n2)CC1 | 2.92%
23 | O=C1Nc2ccccc2/C1=C1\CCc2cc(O)ccc21 | 0.38%
24 | CC1=C(C(=O)Nc2ccc3[nH]ncc3c2)C(c2ccc(F)cc2)N=C(c2ccc(C(F)(F)F)nc2)N1 (stereo unspecified) | 0.82%
25 | COC(=O)Nc1nc2ccc(Oc3ccc(NC(=O)Nc4cc(C(F)(F)F)ccc4F)cc3)cc2s1 | -1.54%
26 | Cn1c(-c2nonc2N)nc2cnccc21 | 10.3%
27 | CNC(=O)c1ncccc1Nc1nc(Nc2cc3c(cc2OC)CCCN3C(=O)CN(C)C)nc2[nH]ccc12 | 2.88%
28 | COc1c(C(N)=O)cc(-c2ccc(Cl)cc2)cc1-c1ccc(S(N)(=O)=O)cc1 | 4.98%
29 | CS(=O)(=O)CCNCc1ccc(-c2ccc3ncnc(Nc4ccc(OCc5cccc(C(F)(F)F)c5)cc4)c3c2)o1 | 5.01%
30 | NC(=O)c1ccc2c(-c3ccnc(NCCCO)n3)c(-c3ccc(F)cc3)nn2c1 | 2.55%
31 | COc1cc(Nc2ncc(-c3ccccc3)o2)cc(OC)c1 | -1.27%
